# According to PubChem BioAssay (NCATS):
# Records with an inconclusive call do not appear. Active and inactive are the calls of the source. Calls come from the whole dose curve; as a rule, active = well fitted inhibition curve with a large enough effect; inconclusive = small, poorly fitted or top-dose-only effect; inactive = flat fitted curve, though single readings scatter.
# Test: P-glycoprotein substrates identified in KB-8-5-11 adenocarcinoma cell line, qHTS therapeutic library screen (AID 1346987); note: nearly all actives have a fitted effect of over 65% in size
# Conditions: KB-8-5-11 (P-gp overexpressing) viability, CellTiter-Glo, 72 h; series mostly up to 44.5 µM; activity change, negative = cytotoxicity: at the top concentration
# Summary of the method: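 Human cervical adenocarcinoma KB-8-5-11 cells, selected in colchicine to over-express P-gp and assayed without it, were exposed for 72 h to titrated compounds. An ATP-based luminescent viability signal gave AC50.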
# % is set by controls: 0 for no effect and ±100 for the full control effect.
Structure (SMILES),"activity change, negative = cytotoxicity",outcome
FC(F)(F)c1cc(C(F)(F)F)c2ccc3nc(-c4nnco4)cn3c2n1,5.16% (inactive),
CC1C(=O)CC2C3C(O)CC(C(=O)O)C12CC3(C)C (configuration not stated),,inactive
C=C1CC23CCC4[C@@](C)(CCC[C@@]4(C)C(=O)O)C2CCC1C3 (some centres not stated),1.4% (inactive),
O=C(COc1ccc(Cl)cc1)NC1CCC(NC(=O)COc2ccc(Cl)cc2)CC1 (configuration not stated),-6.68% (inactive),
CCC/C=C/C(=O)O[C@H]1CC(C)(C)CC2[C@]13[C@H](O)O[C@@]21CCC2[C@@]4(C)CC[C@H](O[C@@H]5O[C@H](C(=O)O)[C@@H](O)[C@H](O[C@@H]6O[C@H](CO)[C@H](O)[C@H](O)[C@H]6O[C@@H]6O[C@@H](C)[C@H](O)[C@@H](O)[C@H]6O[C@@H]6OC[C@](O)(CO)[C@H]6O)[C@H]5O[C@@H]5O[C@H](CO)[C@H](O)[C@H](O)[C@H]5O)C(C)(C)C4CC[C@@]2(C)[C@]1(C)C[C@H]3OC(C)=O (some centres not stated),0.402% [at 9.29 µM] (inactive),
O=C(NCC(=O)N1CC[C@H](NC2CCC(O)(c3ccc(-c4ncccn4)cn3)CC2)C1)c1cccc(C(F)(F)F)c1 (some centres not stated),8.28% (inactive),
OC[C@H]1O[C@@H](Oc2ccc(O)c3cccc(O)c23)[C@H](O)[C@@H](O)[C@@H]1O,2.55% (inactive),
